Screen size: about 5,500 compounds; about 2,000 (36%) were called active. About 18% were inconclusive and are not listed. No stated cut-off is given here; in the data, active means normalized growth mostly below about 0.91 (no sharp cut-off); inconclusive means no clear call, values can overlap the other calls; inactive means mostly above about 0.92. Some of the results follow.
Assay: chemical genetic growth profiling, strain panel (AID 1159580);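 further: tested at 20 µM; growth read once vehicle control cultures reached saturation at 30 °C; 1 = growth at the plate median or of vehicle wells; lower values mean less growth of the strain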
Settings: growth OD

Measured: normalized growth

CCOC(=O)CC(SP(=S)(OC)OC)C(=O)OCC (stereo unspecified)
inactive: S. cerevisiae deletion strains, locus YAL013W, strain DEP1, hits give low values 1.02 | S. cerevisiae deletion strains, locus YBR021W, strain FUR4, hits give low values 1.01 | S. cerevisiae deletion strains, locus YBR229C, strain ROT2, hits give low values 1.01 | S. cerevisiae deletion strains, locus YCL029C, strain bik1, hits give low values 1.01 | S. cerevisiae deletion strains, locus YDL035C, strain GPR1, hits give low values 1.02 | S. cerevisiae deletion strains, locus YDL074C, strain BRE1, hits give low values 0.996 | S. cerevisiae deletion strains, locus YDL101C, strain DUN1, hits give low values 1 | S. cerevisiae deletion strains, locus YDL134C, strain PPH21, hits give low values 1.01 | S. cerevisiae deletion strains, locus YDL185W, strain tfp1, hits give low values 1.02 | S. cerevisiae deletion strains, locus YDL192W, strain arf1, hits give low values 1 | S. cerevisiae deletion strains, locus YDR101C, strain arx1, hits give low values 0.998 | S. cerevisiae deletion strains, locus YDR150W, strain NUM1, hits give low values 0.996 | S. cerevisiae deletion strains, locus YDR162C, strain NBP2, hits give low values 1.01 | S. cerevisiae deletion strains, locus YDR318W, strain mcm21, hits give low values 1.02 | S. cerevisiae deletion strains, locus YDR388W, hits give low values 1.01 | S. cerevisiae deletion strains, locus YDR502C, strain sam2, hits give low values 0.998 | S. cerevisiae deletion strains, locus YEL061C, strain CIN8, hits give low values 1.01 | S. cerevisiae deletion strains, locus YER110C, hits give low values 1.01 | S. cerevisiae deletion strains, locus YER155C, strain BEM2, hits give low values 1.02 | S. cerevisiae deletion strains, locus YER167W, strain BCK2, hits give low values 1.02 | S. cerevisiae deletion strains, locus YGL078C, strain dbp3, hits give low values 0.998 | S. cerevisiae deletion strains, locus YGL086W, strain mad1, hits give low values 1 | S. cerevisiae deletion strains, locus YGL248W, strain PDE1, hits give low values 1.01 | S. cerevisiae deletion strains, locus YGR078C, strain PAC10, hits give low values 1.01 | S. cerevisiae deletion strains, locus YGR135W, strain pre9, hits give low values 0.994 | S. cerevisiae deletion strains, locus YGR229C, strain SMI1, hits give low values 1.02 | S. cerevisiae deletion strains, locus YGR252W, strain gcn5, hits give low values 1 | S. cerevisiae deletion strains, locus YHR030C, strain SLT2, hits give low values 1.02 | S. cerevisiae deletion strains, locus YHR079C, strain IRE1 (second series), hits give low values 1.01 | S. cerevisiae deletion strains, locus YHR094C, strain hxt1, hits give low values 1.01 | S. cerevisiae deletion strains, locus YHR129C, strain ARP1, hits give low values 1.02 | S. cerevisiae deletion strains, locus YHR200W, strain rpn10, hits give low values 1.01 | S. cerevisiae deletion strains, locus YIL066C, strain RNR3, hits give low values 1.04 | S. cerevisiae deletion strains, locus YIL073C, strain SPO22, hits give low values 1.09 | S. cerevisiae deletion strains, locus YIL125W, strain kgd1, hits give low values 0.998 | S. cerevisiae deletion strains, locus YIR030C, strain dcg1, hits give low values 1 | S. cerevisiae deletion strains, locus YJL095W, strain BCK1, hits give low values 1.02 | S. cerevisiae deletion strains, locus YJL134W, strain LCB3, hits give low values 1.01 | S. cerevisiae deletion strains, locus YJL168C, strain set2, hits give low values 1.01 | S. cerevisiae deletion strains, locus YJL187C, strain SWE1 (second series), hits give low values 1.01 | S. cerevisiae deletion strains, locus YJR043C, strain POL32, hits give low values 1.01 | S. cerevisiae deletion strains, locus YJR075W, strain HOC1, hits give low values 1.01 | S. cerevisiae deletion strains, locus YKL009W, strain mrt4, hits give low values 1.01 | S. cerevisiae deletion strains, locus YKL068W, hits give low values 1.01 | S. cerevisiae deletion strains, locus YKL085W, strain MDH1 (second series), hits give low values 1.01 | S. cerevisiae deletion strains, locus YKL085W, strain MDH1, hits give low values 1.01 | S. cerevisiae deletion strains, locus YKL190W, strain CNB1, hits give low values 1.01 | S. cerevisiae deletion strains, locus YKR001C, strain vps1, hits give low values 1.02 | S. cerevisiae deletion strains, locus YLR039C, strain RIC1, hits give low values 1.06 | S. cerevisiae deletion strains, locus YLR058C, strain SHM2, hits give low values 1.02 | S. cerevisiae deletion strains, locus YLR102C, strain apc9, hits give low values 1.01 | S. cerevisiae deletion strains, locus YLR262C, strain YPT6, hits give low values 1.04 | S. cerevisiae deletion strains, locus YLR268W, strain sec22, hits give low values 0.997 | S. cerevisiae deletion strains, locus YLR330W, strain CHS5, hits give low values 1.01 | S. cerevisiae deletion strains, locus YLR342W, strain FKS1 (second series), hits give low values 1.07 | S. cerevisiae deletion strains, locus YLR371W, strain rom2, hits give low values 1.01 | S. cerevisiae deletion strains, locus YLR418C, strain cdc73, hits give low values 0.988 | S. cerevisiae deletion strains, locus YML016C, strain PPZ1, hits give low values 1.01 | S. cerevisiae deletion strains, locus YML032C, strain rad52, hits give low values 1 | S. cerevisiae deletion strains, locus YML124C, strain tub3, hits give low values 1.01 | S. cerevisiae deletion strains, locus YMR078C, strain ctf18, hits give low values 1.02 | S. cerevisiae deletion strains, locus YMR223W, strain ubp8, hits give low values 1.01 | S. cerevisiae deletion strains, locus YMR263W, strain SAP30, hits give low values 1.01 | S. cerevisiae deletion strains, locus YMR307W, strain GAS1, hits give low values 1.05 | S. cerevisiae deletion strains, locus YNL067W, strain RPL9B, hits give low values 0.998 | S. cerevisiae deletion strains, locus YNL128W, strain TEP1, hits give low values 1 | S. cerevisiae deletion strains, locus YNL153C, strain GIM3, hits give low values 1.01 | S. cerevisiae deletion strains, locus YNL233W, strain BNI4, hits give low values 1 | S. cerevisiae deletion strains, locus YNL250W, strain rad50, hits give low values 1.01 | S. cerevisiae deletion strains, locus YNL271C, strain bni1, hits give low values 1.02 | S. cerevisiae deletion strains, locus YNL298W, strain CLA4, hits give low values 1.02 | S. cerevisiae deletion strains, locus YNL307C, strain MCK1, hits give low values 1.02 | S. cerevisiae deletion strains, locus YNL322C, strain KRE1, hits give low values 1.01 | S. cerevisiae deletion strains, locus YNR052C, strain pop2, hits give low values 1 | S. cerevisiae deletion strains, locus YOL006C, strain TOP1, hits give low values 1.02 | S. cerevisiae deletion strains, locus YOL012C, strain htz1 0.831 | S. cerevisiae deletion strains, locus YOL147C, strain pex11, hits give low values 1.01 | S. cerevisiae deletion strains, locus YOR061W, strain CKA2, hits give low values 1 | S. cerevisiae deletion strains, locus YOR069W, strain VPS5, hits give low values 1.01 | S. cerevisiae deletion strains, locus YOR136W, strain idh2, hits give low values 1 | S. cerevisiae deletion strains, locus YOR144C, strain elg1, hits give low values 1 | S. cerevisiae deletion strains, locus YOR184W, strain ser1, hits give low values 1.02 | S. cerevisiae deletion strains, locus YOR316C, strain cot1, hits give low values 1 | S. cerevisiae deletion strains, locus YPL055C, strain LGE1, hits give low values 1 | S. cerevisiae deletion strains, locus YPL241C, strain CIN2, hits give low values 1.01 | S. cerevisiae deletion strains, locus YPR119W, strain clb2, hits give low values 1 | S. cerevisiae deletion strains, locus YPR141C, strain kar3, hits give low values 1 | S. cerevisiae deletion strains, locus YPR163C, strain tif3, hits give low values 1.01 | S. cerevisiae deletion strains, locus YPR167C, strain met16, hits give low values 1.01 | S. cerevisiae deletion strains, strain wtn01, hits give low values 0.996 | S. cerevisiae strains, strain wild type, hits give low values 1.01
